Consider 12 compounds from PubChem BioAssay (Tox21).

Test [1] can be described thus: qHTS assay to identify small molecule antagonists of the thyroid receptor (TR) signaling pathway - cell viability counter screen (AID 743064). Further: nearly all actives have a fitted effect of over 50% in size. Further: potency means the concentration at half of the fitted maximal effect. The method, boiled down: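 Compounds were tested on GH3.TRE-Luc cells in the presence of T3 at 1 nM final. Following 23.5 h at 37 °C, cell viability was quantified by CellTiter-Fluor.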
A short description of test [2]: qHTS assay to identify small molecule antagonists of the thyroid receptor (TR) signaling pathway (AID 743065). Further: nearly all actives have a fitted effect of over 55% in size. Further: potency means the concentration at half of the fitted maximal effect. In a few lines: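 Antagonism measured as loss of luciferase signal in GH3 cells stably carrying a TRE-luciferase reporter, co-treated with compound and T3 (1 nM final) for 23.5 h at 37 C. Viability was read in the same well by CellTiter-Fluor.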
In test [3] the test system is thyroid hormone receptor (rat, GH3 cells). Nature of the test: qHTS assay to identify small molecule agonists of the thyroid receptor (TR) signaling pathway (AID 743066; calls by dose curve).
The target in test [4] is Estrogen receptor (Homo sapiens) (UniProt P03372). The test can be described thus: qHTS assay to identify small molecule antagonists of the estrogen receptor alpha (ER-alpha) signaling pathway (AID 743069; active means well fitted curve in the direction sought with a large enough effect in the signal ratio in the repeat runs, not every such curve was filed as active; inconclusive means weak or mixed curves, or effect the other way; inactive means no such curve, though single readings can be large or run the other way; the % refers to the signal ratio). The method, boiled down:
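Compound effects are measured against 17beta-estradiol stimulation in HEK293 cells with a UAS-controlled beta-lactamase reporter for ER-alpha. Exposure lasts 18 hr at 37C; LiveBLAzer B/G FRET substrate follows for 2 hr at room temperature.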

A short description of test [5]: qHTS assay to identify small molecule antagonists of the estrogen receptor alpha (ER-alpha) signaling pathway - cell viability counter screen (AID 743074; calls by dose curve;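 further: HEK293 cells carrying ER-alpha-UAS-bla reporter stimulated with 17beta-estradiol; nearly all actives have a fitted effect of over 45% in size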; further: potency means the concentration at half of the fitted maximal effect).
The target of test [6] is Estrogen receptor (Homo sapiens) (UniProt P03372). The test can be described thus: qHTS assay to identify small molecule agonists of the estrogen receptor alpha (ER-alpha) signaling pathway (AID 743075; calls by dose curve; further: potency means the concentration at half of the fitted maximal effect).
Sequence of Estrogen receptor (Homo sapiens) (P03372 whole entry, looked up): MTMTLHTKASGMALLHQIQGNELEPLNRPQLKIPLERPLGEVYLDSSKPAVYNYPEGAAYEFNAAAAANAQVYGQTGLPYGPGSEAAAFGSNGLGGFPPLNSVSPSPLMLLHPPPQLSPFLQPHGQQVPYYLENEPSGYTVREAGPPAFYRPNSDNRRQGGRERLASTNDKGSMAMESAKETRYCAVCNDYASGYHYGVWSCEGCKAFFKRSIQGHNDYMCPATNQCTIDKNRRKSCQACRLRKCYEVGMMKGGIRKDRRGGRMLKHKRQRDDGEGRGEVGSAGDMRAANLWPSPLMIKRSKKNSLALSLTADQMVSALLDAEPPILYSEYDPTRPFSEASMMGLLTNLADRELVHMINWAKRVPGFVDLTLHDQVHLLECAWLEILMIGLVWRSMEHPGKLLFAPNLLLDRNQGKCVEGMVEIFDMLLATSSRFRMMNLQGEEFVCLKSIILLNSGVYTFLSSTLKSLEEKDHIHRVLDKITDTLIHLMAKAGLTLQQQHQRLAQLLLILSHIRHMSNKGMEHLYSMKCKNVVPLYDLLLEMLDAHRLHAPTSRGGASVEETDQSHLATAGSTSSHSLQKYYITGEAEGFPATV
For test [7] the target is unchanged. The test can be described thus: qHTS assay to identify small molecule agonists of the estrogen receptor alpha (ER-alpha) signaling pathway using the BG1 cell line (AID 743079). Further: nearly all actives have a fitted effect of over 20% in size. Further: potency means the concentration at half of the fitted maximal effect.
For a further test, the target named is Aromatase (Homo sapiens) (UniProt P11511). The test can be described thus: qHTS assay to identify aromatase inhibitors (AID 743083). Further: nearly all actives have a fitted effect of over 55% in size. Further: potency means the concentration at half of the fitted maximal effect.
Sequence of Aromatase (Homo sapiens) (P11511 whole entry, looked up): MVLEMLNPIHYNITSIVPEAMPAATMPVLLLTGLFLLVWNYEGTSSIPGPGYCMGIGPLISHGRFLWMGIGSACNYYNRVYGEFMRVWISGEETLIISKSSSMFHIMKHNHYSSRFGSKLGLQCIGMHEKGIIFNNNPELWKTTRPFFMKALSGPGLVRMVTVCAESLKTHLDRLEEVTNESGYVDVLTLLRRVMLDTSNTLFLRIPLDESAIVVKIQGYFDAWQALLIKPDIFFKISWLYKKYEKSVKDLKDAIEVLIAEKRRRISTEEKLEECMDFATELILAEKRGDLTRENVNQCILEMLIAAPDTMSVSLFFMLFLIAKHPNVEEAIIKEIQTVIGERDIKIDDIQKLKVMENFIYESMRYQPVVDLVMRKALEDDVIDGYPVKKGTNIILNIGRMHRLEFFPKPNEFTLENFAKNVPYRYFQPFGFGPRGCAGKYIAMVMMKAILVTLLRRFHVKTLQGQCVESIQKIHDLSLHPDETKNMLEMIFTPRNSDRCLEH
Test [8] is described as follows: qHTS assay to identify aromatase inhibitors - cell viability counter screen (AID 743084).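 Further: cells stimulated with testosterone during compound exposure; nearly all actives have a fitted effect of over 55% in size.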 Further: potency means the concentration at half of the fitted maximal effect.
Test [9] can be described thus: qHTS assay to identify small molecule that activate the aryl hydrocarbon receptor (AhR) signaling pathway - cell viability counter screen (AID 743086).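 Further: HepG2 liver cells carrying the AhR DRE luciferase reporter; series mostly up to about 70 µM; nearly all actives have a fitted effect of over 45% in size.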 The method, boiled down:
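Cytotoxicity counter screen: CellTiter-Fluor signal (30 min, 37 C) in 4000 HepG2 cells/well carrying the DRE-luciferase reporter, following 24 h compound exposure at 37 C.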

Test [10] addresses Peroxisome proliferator-activated receptor gamma (Homo sapiens) (UniProt P37231). The test can be described thus: qHTS assay to identify small molecule agonists of the peroxisome proliferator-activated receptor gamma (PPARg) signaling pathway (AID 743094; active means well fitted activation curve with a large enough effect in the signal ratio in the repeat runs, not every such curve was filed as active; inconclusive means weak or mixed curves, or effect the other way; inactive means no such curve, though single readings can be large or run the other way; the % refers to the signal ratio; further: potency means the concentration at half of the fitted maximal effect). The method, boiled down:
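GeneBLAzer PPARg UAS-bla HEK293H cells carrying a stably integrated beta-lactamase reporter were pre-incubated 5 h at 37C, then exposed to compounds in DMSO for 17 h at 37C; LiveBLAzer B/G FRET substrate was added for 1 h at room temperature and fluorescence read.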

The nature of test [11]: qHTS assay to identify small molecule antagonists of the peroxisome proliferator-activated receptor gamma (PPARg) signaling pathway - cell viability counter screen (AID 743194). Further: nearly all actives have a fitted effect of over 55% in size. Further: potency means the concentration at half of the fitted maximal effect. To be noted: Potency: co-treated with 50 nM rosiglitazone. The method, boiled down:
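Viability was measured as CellTiter-Glo luminescence in GeneBLAzer PPARg UAS-bla HEK293H cells. These cells had been exposed 17 h at 37 C to compounds together with rosiglitazone at 50 nM final, with the beta-lactamase readout taken in the same wells.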

Test [12] can be described thus: qHTS assay for small molecule agonists of the antioxidant response element (ARE) signaling pathway (AID 743202; active means well fitted activation curve with a large enough effect in the signal ratio in the repeat runs, not every such curve was filed as active; inconclusive means weak or mixed curves, or effect the other way; inactive means no such curve, though single readings can be large or run the other way; the % refers to the signal ratio; further: potency means the concentration at half of the fitted maximal effect). The method, boiled down: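 An ARE-responsive beta-lactamase gene stably integrated in HepG2 cells serves as reporter. After 5 h plating and 16 h compound incubation at 37 C, fluorescence of the B/G FRET substrate was measured.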
The nature of test [13]: qHTS assay for small molecule agonists of the antioxidant response element (ARE) signaling pathway - cell viability counter screen (AID 743203; calls by dose curve; further: nearly all actives have a fitted effect of over 55% in size; further: potency means the concentration at half of the fitted maximal effect). In a few lines: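 CellSensor ARE-bla HepG2 cells, 2,000 per well, rested 5 hrs at 37C/5% CO2, then exposed to compound in DMSO for 16 hrs; viability read as CellTiter-Glo luminescence after 30 min at room temperature, in the reporter wells.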

Test [14] is described as follows: qHTS assay for small molecule activators of the heat shock response signaling pathway - cell viability counter screen (AID 743209). Further: nearly all actives have a fitted effect of over 50% in size. Further: potency means the concentration at half of the fitted maximal effect. In a few lines: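 CellSensor HSE-bla HeLa cells, plated overnight at 37 C/5% CO2, were exposed to compounds in DMSO for 5 h at 37 C. Viability was then read in the same wells by CellTiter-Glo luminescence after 30 min at room temperature.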

The nature of test [15]: qHTS assay to identify small molecule antagonists of the estrogen receptor alpha (ER-alpha) signaling pathway using the BG1 cell line (AID 743080; calls by dose curve;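 further: BG1 cells stimulated with 17beta-estradiol alongside compound; series mostly up to about 70 µM; nearly all actives have a fitted effect of over 25% in size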). In a few lines:
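Endogenous full-length ER-alpha in BG1-Luc-4E2 cells drives a stably integrated 4×ERE luciferase gene; compounds were tested against 17beta-estradiol over 21.5 h, with luminescence and multiplexed viability fluorescence recorded.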

Test [16] in a line: qHTS assay to identify small molecule antagonists of the estrogen receptor alpha (ER-alpha) signaling pathway using the BG1 cell line - cell viability counter screen (AID 743081).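 Further: compound given together with 17beta-estradiol as the ER stimulus; series mostly up to about 70 µM; nearly all actives have a fitted effect of over 45% in size.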
Test [17] deals with Aryl hydrocarbon receptor (Homo sapiens) (UniProt P35869). Nature of the test: qHTS assay to identify small molecule that activate the aryl hydrocarbon receptor (AhR) signaling pathway (AID 743085).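 Further: HG2L7.5c1 human HepG2 liver cells with stably integrated DRE-driven firefly reporter; series mostly up to about 70 µM; nearly all actives have a fitted effect of over 15% in size.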 In a few lines: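 24 h compound exposure, 37C, HepG2-derived HG2L7.5c1 cells with DRE-responsive luciferase. Readouts: fluorescence viability, then luminescence at room temperature after 30 min.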
Sequence of Aryl hydrocarbon receptor (Homo sapiens) (P35869 whole entry, looked up): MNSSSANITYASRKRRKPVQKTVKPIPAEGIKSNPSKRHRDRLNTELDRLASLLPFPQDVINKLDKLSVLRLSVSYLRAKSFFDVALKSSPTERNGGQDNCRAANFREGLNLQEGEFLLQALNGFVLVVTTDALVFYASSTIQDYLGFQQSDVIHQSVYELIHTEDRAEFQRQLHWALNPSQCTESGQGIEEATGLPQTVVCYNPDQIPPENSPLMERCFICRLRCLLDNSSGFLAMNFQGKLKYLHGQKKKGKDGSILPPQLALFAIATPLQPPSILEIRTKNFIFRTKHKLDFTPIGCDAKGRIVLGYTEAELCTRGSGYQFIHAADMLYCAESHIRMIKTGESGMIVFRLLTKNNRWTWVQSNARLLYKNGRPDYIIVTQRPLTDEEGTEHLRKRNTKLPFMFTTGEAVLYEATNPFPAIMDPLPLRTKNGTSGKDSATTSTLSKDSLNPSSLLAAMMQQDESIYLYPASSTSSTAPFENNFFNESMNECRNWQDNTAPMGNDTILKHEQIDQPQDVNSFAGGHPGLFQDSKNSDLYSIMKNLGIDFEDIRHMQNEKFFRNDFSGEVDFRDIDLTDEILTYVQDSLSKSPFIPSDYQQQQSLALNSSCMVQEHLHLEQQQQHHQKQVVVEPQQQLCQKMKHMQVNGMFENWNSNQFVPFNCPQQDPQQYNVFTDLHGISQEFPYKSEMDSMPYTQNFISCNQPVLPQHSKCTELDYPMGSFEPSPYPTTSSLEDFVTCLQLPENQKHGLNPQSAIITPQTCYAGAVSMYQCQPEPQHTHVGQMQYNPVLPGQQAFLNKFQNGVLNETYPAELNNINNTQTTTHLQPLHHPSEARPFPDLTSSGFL

The target in test [18] is Peroxisome proliferator-activated receptor gamma (Homo sapiens) (UniProt P37231). Nature of the test: qHTS assay to identify small molecule antagonists of the peroxisome proliferator-activated receptor gamma (PPARg) signaling pathway (AID 743191; calls by dose curve; further: series mostly up to about 63 µM; nearly all actives have a fitted effect of over 30% in size). The method, boiled down: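 Beta-lactamase reporter under UAS control in HEK293H PPARg-bla cells; compound treatment 17 h at 37C. Read-out: fluorescence intensity after 1 h room-temperature incubation with LiveBLAzer B/G FRET substrate.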
Sequence of Peroxisome proliferator-activated receptor gamma (Homo sapiens) (P37231 whole entry, looked up): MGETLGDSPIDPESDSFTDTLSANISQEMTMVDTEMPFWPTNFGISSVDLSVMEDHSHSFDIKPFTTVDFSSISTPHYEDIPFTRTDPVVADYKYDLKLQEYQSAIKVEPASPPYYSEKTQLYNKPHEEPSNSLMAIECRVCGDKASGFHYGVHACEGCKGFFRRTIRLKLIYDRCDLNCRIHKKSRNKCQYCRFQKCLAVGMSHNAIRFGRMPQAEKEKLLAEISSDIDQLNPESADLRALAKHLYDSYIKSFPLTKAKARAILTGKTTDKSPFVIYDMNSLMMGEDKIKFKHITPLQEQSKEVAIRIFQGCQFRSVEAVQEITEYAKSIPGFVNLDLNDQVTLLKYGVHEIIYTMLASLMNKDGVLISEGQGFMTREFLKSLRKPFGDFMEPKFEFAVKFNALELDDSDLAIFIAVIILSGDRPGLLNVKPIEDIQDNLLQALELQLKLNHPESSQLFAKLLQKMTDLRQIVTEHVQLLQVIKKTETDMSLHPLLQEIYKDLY

Test [19] in a line: qHTS assay for small molecule activators of the heat shock response signaling pathway (AID 743210; active means well fitted activation curve with a large enough effect in the signal ratio in the repeat runs, with a control signal flat, not every such curve was filed as active; inconclusive means weak or mixed curves; the % refers to the signal ratio;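 further: HeLa cells with beta-lactamase reporter driven by heat shock elements; series mostly up to about 63 µM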). The method, boiled down: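 In HSE-bla HeLa cells, 5 h compound incubation (37 C) precedes addition of LiveBLAzer B/G substrate; after 2.5 h at room temperature, fluorescence intensity indicates reporter induction.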

SMILES strings stand for the structures. Where “and” joins values, the source holds several entries; their conditions need not be identical. Equal values may be shown once. Some compounds were tested as several samples or in several runs, with calls that do not always agree. Calls of active or inactive are those of the source. Unless noted, the call rests on the fitted dose curve; in most records, active means well fitted curve in the direction sought with a large enough effect in the repeat runs; inconclusive means weak or mixed curves; inactive means no such curve, though single readings can be large; an effect the other way counts as inactive or inconclusive.

On to `CCC(C)(C)c1ccc(O)c(C(C)(C)CC)c1`, for which the Potency in [1] is 12.1 µM (active) and 13.7 µM (active); in test [2], 12.1 µM (active) and 12.2 µM (active); with Aromatase (Homo sapiens) it was 60.4 µM (active) and 30.6 µM (active); in test [8] it was 42.8 µM (active) and 27.3 µM (active); in test [11], 24.3 µM (active) and 21.9 µM (active); in test [13], 61.1 µM (active). In test [14], the Potency is 17.2 µM (active) and 17.4 µM (active). Moreover, the Potency result in test [3], in test [4], in test [5], in [6], in test [7] and in test [9] was “inactive” throughout. The Potency result in [10] and in test [12] was “inactive” throughout.

On to `COc1cc(C[C@@H](C)N)c(OC)cc1Br`, for which the Potency in test [1] is 62.8 µM (active); in test [2], 56 µM (active). Further, the Potency result in test [3], in test [4], in test [6], in [7], in test [15] and in [16] was “inactive” each time. Moreover, the Potency result in test [8], in test [17], in [18], in [11], in test [13] and in [14] was “inactive” throughout. In test [19], the Potency entry was “inactive”.

Regarding `CC(O)CN1CCN(CC(=O)[O-])CCN(CC(=O)[O-])CCN(CC(=O)[O-])CC1.[Gd+3]` (centres undefined), the Potency entry (in test [1]; in test [2]; in test [3]; in [15]; in test [16]; with Aromatase (Homo sapiens)) was “inactive” throughout. Besides, the Potency result in test [8], in test [17], in test [9], in test [10], in [11] and in test [12] was “inactive” each time. In addition, the Potency result in test [13], in [14] and in test [19] was “inactive” throughout. For the same compound, the Potency entry in test [5] is “inactive and 21.3 µM (active)”; in [6] it was “inactive and 23.9 µM [inconclusive] (active)”; in test [7] it was “inactive and 5.31 µM (active)”.

In the case of `N#CC(C#N)=C(C#N)C#N`, the Potency entry in test [1], in test [2], in test [3], in [5], in test [6] and in [7] was “inactive” in each case. Moreover, the Potency entry (in [15]; in test [16]; in the test with Aromatase (Homo sapiens); in [8]; in [17]; in test [9]) was “inactive” in each case. In addition, the Potency entry in test [10], in test [11], in test [13], in test [14] and in test [19] was “inactive” each time. Moreover, the Potency in [12] is 7.17 µM (active).

Consider `O=CC=O`, for which the Potency result in test [1], in test [2], in [3], in test [4], in test [5] and in [6] was “inactive” each time. The Potency entry (in test [16]; with Aromatase (Homo sapiens); in test [8]; in [9]; in test [10]; in [18]) was “inactive” throughout. Moreover, the Potency entry in test [11], in test [12], in test [13], in test [14] and in [19] was “inactive” each time. Besides, the Potency result in test [7] is “inactive and 28.1 µM (active)”.

Turning to `CCN(C(C)=O)c1cccc(-c2ccnc3c(C#N)cnn23)c1`, the Potency entry in [1], in test [2], in test [3], in test [5], in test [6] and in [7] was “inactive” each time. Moreover, the Potency result (in test [15]; in test [16]; with Aromatase (Homo sapiens); in [8]; in test [17]; in [9]) was “inactive” throughout. Also, the Potency entry in [10], in [18], in [11], in test [12], in test [13] and in [14] was “inactive” throughout. In test [19], the Potency result was “inactive”.

`CCCN(CCC)c1c([N+](=O)[O-])cc(C(C)C)cc1[N+](=O)[O-]`: the Potency in test [1] and in test [2] was 61.1 µM (active) in each case. In addition, the Potency entry (in test [3]; in test [5]; in [6]; in test [7]; in test [16]; with Aromatase (Homo sapiens)) was “inactive” each time. In addition, the Potency entry in test [8], in test [17], in test [9], in [10], in [18] and in test [11] was “inactive” each time. For the same compound, the Potency entry in [12], in test [13], in test [14] and in test [19] was “inactive” in each case.

Consider `CCOC(=O)c1cn2nc(OP(=S)(OCC)OCC)cc2nc1C`, for which the Potency result in test [1], in [2], in [3], in [5], in test [6] and in test [7] was “inactive” in each case. In addition, the Potency result (in test [15]; in [16]; in the test with Aromatase (Homo sapiens); in test [8]; in [9]; in test [11]) was “inactive” in each case. Besides, the Potency entry in test [13] and in test [14] was “inactive” throughout.

With `C1CCNCC1`, the Potency result in [1], in test [2], in [3], in test [4], in test [5] and in [15] was “inactive” in each case. The Potency entry (in test [16]; with Aromatase (Homo sapiens); in test [8]; in test [17]; in test [9]; in test [10]) was “inactive” throughout. The Potency result in [18], in test [11], in test [12], in test [13] and in [19] was “inactive” throughout.

Consider `Cc1ccc2c(C)cccc2c1`, for which the Potency entry in test [1], in [2], in [3], in test [5], in [6] and in test [7] was “inactive” in each case. The Potency entry (in test [16]; in the test with Aromatase (Homo sapiens); in test [8]; in test [9]; in test [18]; in test [11]) was “inactive” each time. The Potency result in test [13], in test [14] and in [19] was “inactive” in each case.

As for `COP(=O)(OC)OC(Br)C(Cl)(Cl)Br` (centres undefined), the Potency in test [1] is 54.5 µM (active) and 61.1 µM (active); in test [2], 54.5 µM (active) and 48.6 µM (active); in test [6] it was 61.7 µM [inconclusive] (active) and inactive; in the test with Aromatase (Homo sapiens) it was 61.2 µM (active) and 61.1 µM (active); in [8] it was 48.6 µM (active); in [10] it was 54.9 µM (active). The Potency in [12] was 19.4 µM (active) and 9.69 µM (active). Moreover, the Potency entry in [3], in [5], in test [7], in test [16], in test [9] and in test [13] was “inactive” throughout. Besides, the Potency result in test [19] is “inactive”.

As for `COC1CC(=C(c2cccs2)c2cccs2)C[N+](C)(C)C1` (centres undefined), the Potency result in test [1], in test [2], in test [3], in [4], in [5] and in [6] was “inactive” in each case. The Potency entry (in test [15]; in test [16]; with Aromatase (Homo sapiens); in test [8]; in [17]; in test [9]) was “inactive” each time. In addition, the Potency entry in test [10], in test [11], in test [12], in test [13], in [14] and in test [19] was “inactive” in each case.
